Screening data deposited in PubChem by National Center for Advancing Translational Sciences (NCATS).
ASM inhibitor: Inhibitors of Secretory Acid Sphingomyelinase (S-ASM): qHTS | placental ASM, HMU-PC fluorogenic substrate, 60 min | AID 504937, 2011 | Potency, µM (top dose mostly 57.5 µM), inactives show at the top dose activity change, negative = inhibition, hits mostly inhibitors | 340,000 tested, 0.006% active; further: potency means the concentration at half of the fitted maximal effect
Target sequence (P17405 47-631 limits assumed): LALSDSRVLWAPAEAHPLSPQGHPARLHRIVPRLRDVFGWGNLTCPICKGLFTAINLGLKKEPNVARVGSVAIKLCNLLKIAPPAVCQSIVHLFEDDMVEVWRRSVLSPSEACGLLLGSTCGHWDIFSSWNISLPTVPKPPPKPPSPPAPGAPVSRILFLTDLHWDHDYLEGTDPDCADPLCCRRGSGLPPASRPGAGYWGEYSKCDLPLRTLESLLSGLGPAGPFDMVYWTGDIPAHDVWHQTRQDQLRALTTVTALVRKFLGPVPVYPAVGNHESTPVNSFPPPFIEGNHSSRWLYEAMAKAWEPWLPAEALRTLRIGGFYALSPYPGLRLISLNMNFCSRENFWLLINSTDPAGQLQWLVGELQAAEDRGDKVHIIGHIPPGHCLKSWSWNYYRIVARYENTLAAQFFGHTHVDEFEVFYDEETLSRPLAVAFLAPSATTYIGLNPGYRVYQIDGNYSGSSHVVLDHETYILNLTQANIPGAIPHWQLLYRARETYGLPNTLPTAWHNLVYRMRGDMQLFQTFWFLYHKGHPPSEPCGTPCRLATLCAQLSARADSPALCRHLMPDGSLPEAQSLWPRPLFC
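qHTS format. ASM enzyme prepared from human placenta hydrolyses the fluorogenic substrate HMU-PC0 (9 uM final) over 60 min at 37 °C after a 10 min compound preincubation.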
TGFb inhibitor: qHTS for Inhibitors of TGF-b. Potency, µM (highest dose often 46.1 µM), inactives show at the top dose activity, negative = inhibition, most hits filed as inhibitors. HepG2 CAGA-GFP TGF-b/SMAD3 reporter, GFP fluorescence, 18 h; TGF-beta stimulated, 500 pg/mL final. 410,000 tested, 1.2% active. AID 588855, 2011; further: potency means the concentration at half of the fitted maximal effect; on the % scale 0 is the no-effect control and ±100 the full control effect; nearly all actives have a fitted effect of over 65% in size
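Cell-based qHTS in HEPG2 carrying a CAGA-GFP Smad reporter; compounds added before 500 pg/mL final TGF-beta, 18 h incubation at 37 degrees C, GFP fluorescence quantified per cell by imaging cytometry.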
HepG2 viability: qHTS for Inhibitors of TGF-b: Cytotox Counterscreen; HepG2 CAGA-GFP viability, ATP luminescence, 18 h; Potency, µM (series often up to 46.1 µM), for inactives: at the highest dose activity change, negative = cytotoxicity, usual class: cytotoxic; 410,000 tested, 0.76% active; further: potency means the concentration at half of the fitted maximal effect
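HepG2 CAGA-GFP cells (1000/well, DMEM with 1% FBS) received compound, then TGF-beta at 500 pg/mL final, and were incubated 18 hours at 37 degrees C. Viability was read by CellTiter-Glo luminescence. Media-only wells were set as complete cell-killing and DMSO as no toxicity.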
DT40 TDP1 no CPT: qHTS for Inhibitors of human tyrosyl-DNA phosphodiesterase 1 (TDP1): qHTS in cells in absence of CPT; DT40 Tdp1-/- hTDP1 cells, no CPT, ATP luminescence, 48 h; Potency, µM (highest dose often 46.2 µM), inactives show at the top dose activity change, negative = growth inhibition, actives largely listed as inhibitors; 420,000 tested, 15% active; further: potency means the concentration at half of the fitted maximal effect; on the % scale 0 is the no-effect control and ±100 the full control effect; nearly all actives have a fitted effect of over 55% in size
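Stably hTDP1-transfected Tdp1-null chicken DT40 cells were treated with library compounds minus camptothecin and grown for at least 48 hr at 37 °C, after which cellular ATP was quantified by luminescence.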
TDP1 cell CPT: qHTS for Inhibitors of human tyrosyl-DNA phosphodiesterase 1 (TDP1): qHTS in cells in presence of CPT. Potency, µM (series often up to 46.2 µM), for inactives: top-dose activity change, negative = growth inhibition, actives largely listed as inhibitors. 420,000 tested, 12% active. AID 686979, 2013. chicken DT40 Tdp1-/-;hTDP1 cells + 20 nM CPT, ATP luminescence, 48 h; further: potency means the concentration at half of the fitted maximal effect; on the % scale 0 is the no-effect control and ±100 the full control effect; nearly all actives have a fitted effect of over 55% in size
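Cell growth measured by CellTiter-Glo luminescence after a minimum 48 h, 37 C compound exposure with 20 nM CPT in Tdp1-knockout DT40 cells stably expressing hTDP1, seeded 400/well; qHTS titration format.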
IL1B secr inh: qHTS for Inhibitors of Inflammasome Signaling: IL-1-beta AlphaLISA Primary Screen | 360,000 tested, 4.7% active | activity change, % at 57.5 µM | THP-1 LPS/ATP IL-1B secretion, AlphaLISA, 16 h; active compounds read low; in the data active means activity change below about -50%; inconclusive means mostly about -30% to -49%; further: on the % scale 0 is the no-effect control and ±100 the full control effect
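Secreted IL-1B measured by AlphaLISA bead assay after 16 h compound exposure of THP-1 cells; compounds (final up to 57.5 uM) added 1 h before LPS (250 ng/mL) and ATP (1.25 mM) stimulation; lower signal means less secretion.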
The depositor's hits bear a star; i = inactive; ? = inconclusive; / = not tested or not shown; [ ] = remark or other dose. Most compounds without a hit are left out; they make up all but 19% or so of the library. Unless noted, the call rests on the fitted dose curve; in most records, active means well fitted curve in the direction sought with a large enough effect; inconclusive means small, poorly fitted or top-dose-only effect, or another doubt; inactive means no such curve, though single readings can be large; an effect the other way counts as inactive or inconclusive.

SMILES	ASM inhibitor	TGFb inhibitor	HepG2 viability	DT40 TDP1 no CPT	TDP1 cell CPT	IL1B secr inh
CCc1ccc2[nH]c(=O)c(CN(Cc3ccc(OC)cc3)Cc3nnnn3CCOC)cc2c1	-4%	14%	-43%	?	18µM*	?
Cc1ccc(C)c(NC(=O)c2cnn(-c3ccc(F)cc3F)c2C2CCNCC2)c1	/	5%	-10%	9.2µM*	21µM*	/
COc1ccc2c(ccc[n+]2CC(=O)c2ccc(C)cc2)c1	58%	-19%	-3%	15µM*	?	-8
COc1ccc(Cc2c(-c3ccc(OC)c(OC)c3)nc3ccc(C)cn23)c(C)c1	/	?	-24%	16µM*	?	-6
COc1ccc(S(=O)(=O)N(C)c2ccc(C(=O)Nc3cccnc3)cc2)cc1OC	2%	-1%	-17%	-11%	-14%	i
O=C(NCCc1ccccc1)c1ccc2c(c1)N(Cc1ccccc1F)C(=O)c1ccccc1S2=O (centres undefined)	/	18%	1%	?	?	/
NC(=O)[C@@H]1CCCN1C(=O)CCN1Cc2ccccc2OC(c2ccccc2F)C1 (some centres undefined)	/	/	/	-8%	14%[9.04 µM]	/
CCOc1ccc(-c2cc(C(=O)NCCCN3CCOCC3)c3ccccc3n2)cc1	110%	-2%	0%	-19%	?	-27
COC(=O)c1cc2oc(C)cc2n1Cc1ccc(C)cc1	/	-14%	-20%	?	-23%	/
COCCNC(=O)C1(C)Cc2c(-c3ccc(N(C)C)cc3)ccnc2O1 (centres undefined)	/	0%	-28%	4.6µM*	5.2µM*	9
CC(C)N(C(=O)Cn1cc(SCC(=O)Nc2ccccc2C(F)(F)F)c2ccccc21)C(C)C	/	1%	4%	-17%	-6%	/
Cc1cc(C)nc(Nc2nc3ccccc3o2)n1	2%	6%	0%	?	-3%	-76*
COc1ccccc1C(=O)NCC(C)(C)CN=C1NS(=O)(=O)c2ccccc21	-3%	-10%	-117%	?	-20%	41
COc1ccc(Nc2nc(-c3cccs3)cs2)cc1	-1%	-13%	8%	23µM*	21µM*	4
Oc1ccc(NC(=S)Nc2ccc(F)cc2)cc1	5%	3%	1%	?	0%	-1
CCCOc1ccc(Nc2nc(SC)ncc2C(=O)OCC)cc1	/	-3%	-1%	26µM*	?	/
CC(=O)COc1coc(CN2CCN(c3ccc(F)cc3)CC2)cc1=O	-2%	-3%	-9%	-3%	2%	49
O=C(/C=C/c1ccccc1)Nc1nc2n(n1)C(c1ccc(F)cc1)C=C(c1ccccc1)N2 (centres undefined)	/	-2%	-22%	8.2µM*	7.3µM*	/
Cc1ccc(-c2csc3ncnc(Nc4ccc(C(=O)O)cc4)c23)cc1	-2%	33%	3%	?	?	-25
COc1ccc(S(=O)(=O)Nc2ccc3c(c2)CCC3)cc1	-1%	11µM*	-31%	?	?	-187*
O=C(c1ccccc1Br)N1CCC(c2nc3ccccc3s2)CC1	0%	?	-47%	29µM*	?	-17
